HEK cytotox: Cytotoxic Profiling in HEK 293 Cell Line of Diverse Libraries Using Quantitative High-Throughput Screening | HEK 293 viability, ATP luminescence (CellTiter-Glo), 48-72 h | Potency, µM (doses to about 115 µM), for the others: at the highest dose activity change, negative = cytotoxicity, most hits filed as inhibitors | 94,000 tested, 6.6% active; note: nearly all actives have a fitted effect of over 60% in size
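Cytotoxicity was scored by loss of ATP-coupled luminescence (CellTiter-Glo) in HEK 293 cells. Compound treatment ran 48 or 72 hr at 37 degree Celsius, 5% CO2, 95% humidity.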
3T3 cytotox: Cytotoxic Profiling in NIH 3T3 Cell Line of Diverse Libraries Using Quantitative High-Throughput Screening | Potency, µM (series often up to 96.7 µM), for inactives: at the highest dose activity change, negative = cytotoxicity, hits mostly inhibitors | NIH 3T3 viability, CellTiter-Glo ATP luminescence, 48-72 h | 94,000 tested, 4.3% active; note: nearly all actives have a fitted effect of over 55% in size
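Viability of NIH 3T3 cells after 48 or 72 hr compound treatment at 37 °C was assessed by CellTiter-Glo, with luminescence imaged following a 10 min room-temperature step.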
Luciferase inh: Firefly luciferase inhibition profiling of diverse chemical library using quantitative high-throughput screening. Luciferin 4-monooxygenase (Photinus pyralis), P08659. purified P. pyralis luciferase, luminescence, biochemical. Potency, µM (highest dose often 115 µM), hits mostly inhibitors. 76,000 tested, 2.5% active; note: nearly all actives have a fitted effect of over 65% in size
Target sequence (P08659 whole entry, looked up): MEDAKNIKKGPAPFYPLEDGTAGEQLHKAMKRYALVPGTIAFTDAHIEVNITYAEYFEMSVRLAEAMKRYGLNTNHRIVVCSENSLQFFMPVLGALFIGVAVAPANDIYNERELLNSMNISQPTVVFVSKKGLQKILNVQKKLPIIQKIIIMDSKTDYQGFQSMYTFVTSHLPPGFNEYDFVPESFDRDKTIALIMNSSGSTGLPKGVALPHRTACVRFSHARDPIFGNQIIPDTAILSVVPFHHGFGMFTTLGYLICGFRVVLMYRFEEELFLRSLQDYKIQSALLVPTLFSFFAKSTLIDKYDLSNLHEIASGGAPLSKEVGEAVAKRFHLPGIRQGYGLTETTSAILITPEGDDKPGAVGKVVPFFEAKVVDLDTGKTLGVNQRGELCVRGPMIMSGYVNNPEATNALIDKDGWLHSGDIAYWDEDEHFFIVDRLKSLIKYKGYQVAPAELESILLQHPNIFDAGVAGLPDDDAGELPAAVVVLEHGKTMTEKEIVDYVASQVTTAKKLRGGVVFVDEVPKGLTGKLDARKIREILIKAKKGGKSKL
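Cell-free enzyme assay, 10nM P. pyralis luciferase, luciferin and ATP each at 10uM. Inhibition profiled over a 6-point titration, read as luminescence.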
hNpr1 antagonist: Natriuretic polypeptide receptor (hNpr1) antagonism - Primary qHTS; Atrial natriuretic peptide receptor 1 (Homo sapiens), P16066; HEK293 hNpr1 GloSensor cGMP, ANP-stimulated luminescence; Potency, µM (titrated, usually from 46.3 µM), without a hit: at the top dose activity change, negative = inhibition, hits mostly inhibitors; 76,000 tested, 1.6% active; calls by dose curve; note: nearly all actives have a fitted effect of over 60% in size
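HEK293 cells stably expressing human Npr1 and cGMP GloSensor pGS-40F, loaded 2 h with 2% GloSensor reagent, given compound 30 min at room temperature. Luminescence read before and 20 min after 0.1 nM hNppA.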
Starred values were filed as active, the others as inactive; i = inactive; ? = inconclusive; / = not tested or not shown; [ ] = remark or other dose. A selection: hits, their analogues and other compounds. The true share with any hit is near 11%. Unless noted, calls come from the whole dose curve; as a rule, active = well fitted curve in the direction sought with a large enough effect; inconclusive = small, poorly fitted or top-dose-only effect, or another doubt; inactive = no such curve, though single readings can be large; an effect the other way counts as inactive or inconclusive. % is set by controls: 0 for no effect and ±100 for the full control effect; potency is the fitted concentration of half-maximal effect.

SMILES	HEK cytotox	3T3 cytotox	Luciferase inh	hNpr1 antagonist
O=C1Cc2c(-c3cccc(C(F)(F)F)c3)n[nH]c2CN1CCc1ccncc1	89µM*	?	i	3%[70.6 µM]
COc1ccccc1-n1c(=O)c(C(=O)N2CCN(C(=O)N(C)C)CC2)nc2cccnc21	i	-9%	/	/
CCOc1ccccc1CN1CCC2(CCN(C(=O)C3CCCC3)CC2)Oc2ccccc21	35µM*	?	i	-12%
COCCNC(=O)c1ccc(OC2CCN(Cc3cccc(SC)c3)CC2)c(Cl)c1	?	?	i	-12%
Oc1ccccc1CNC1(Cc2cc(-c3ccc(F)cc3)on2)COC1	100µM*	?	i	?
COc1ccc(-c2nccc3c(=O)cc(N4CCOCC4)oc23)cc1OC	?	10µM*	i	-1%[70.6 µM]
COc1ccc(C(=O)N2CC(Oc3ccccc3-c3nc(-c4ccccc4)no3)C2)cc1	28µM*	32µM*	?	-17%
CCOC(=O)c1ccc(NC(=O)N2Cc3[nH]cnc3C[C@H]2c2nc(-c3ccc4c(c3)OCO4)no2)cc1	?	28µM*	40µM*	-3%
COc1cccc(-c2ccc(CN3CCCC(NC(=O)c4ccc(F)cc4)C3)cc2)c1 (stereo unspecified)	11µM*	32µM*	/	/
CCOC(=O)C1CCN(C(=O)c2cn3cc(-c4ccc(C(F)(F)F)cc4)sc3n2)CC1	?	40µM*	/	/
COc1ccc(NC(=O)CN2C(=O)COc3ccc(C(=O)COc4cccc(F)c4)cc32)cc1	-50%	40µM*	i	-1%
N#Cc1ccc(C(=O)N2CCO[C@@H](COc3ccccn3)[C@@H]2c2ccccc2)cc1	?	-28%	/	/
Cc1ccc(C(=O)N2CCC3(CC2)C(=O)N(C)c2ccccc23)cc1C	?	1%	i	-2%
COC(=O)c1ccc2nc(C[C@@H]3C[C@@H](C(C)C)[C@H](CNC(=O)CN(C)C)C=C3C)[nH]c2c1	35µM*	?	i	1%
CCS[C@H]1CCN2C(=O)c3cc(-c4ccc(F)cc4F)ccc3NC(=O)[C@H]12	56µM*	?	i	?
O=S(=O)(c1cccc(F)c1)N1CCC(OC2CCN(Cc3ccccc3)CC2)CC1	-5%	-26%	i	0%
O=C(c1ccccc1OCC1CCCN(Cc2c[nH]c3ccccc23)C1)N1CCCCC1 (stereo unspecified)	50µM*	?	/	/
O=c1c2nc(-c3ccc(O)c(F)c3)ccc2ncn1Cc1ccccn1	-7%[172 µM]	79µM*	i	2%[70.6 µM]
C=CCc1ccccc1OCCN(C)Cc1cc2ccc(F)cc2[nH]c1=O	45µM*	35µM*	i	?
O=C(NCCc1ccc(Cl)cc1)c1nc(-c2ccc(Cl)nc2)c2cnccn12	-21%	-29%	/	/
COc1cccc(CCNC(=O)c2c(C)noc2-c2cc(OC)cc(OC)c2)c1	?	?	i	-15%
CN1C[C@@H](NC(=O)c2ccc3c(c2)OCO3)C[C@H]1c1nc(-c2ccc3ccccc3c2)no1	79µM*	?	i	-19%
CC(=O)N1CC2(CCCN(Cc3cc4ccccc4[nH]3)C2)Cc2ccccc21 (stereo unspecified)	?	25µM*	/	/
CNC(=O)c1nc2cccnc2n(Cc2ccc(OC)cc2)c1=O	-16%[172 µM]	-23%[138 µM]	/	/
Cc1nn(C)c2nc(-c3ccccn3)nc(NCc3ccc4c(c3)OCO4)c12	32µM*	28µM*	?	-15%
SMILES	HEK cytotox	3T3 cytotox	Luciferase inh	hNpr1 antagonist
Cc1cccc(OCCc2noc(C3CCN(C(=O)CN4CCCCCC4)C3)n2)c1 (stereo unspecified)	?	?	i	1%
O=C1[C@H]2CC[C@H](CN(Cc3cccc(N4CCOCC4)c3)C2)N1CC1CCC1	?	-22%	i	-7%
COc1ccc(CN2C(=O)[C@@H]3C[C@@H](CN3Cc3ccccc3OC)Oc3ccccc32)cc1	i	i	i	-12%
COc1cccc(CN2CCCC(Cc3ncc(C)n3Cc3ccccc3)C2)c1OC (stereo unspecified)	50µM*	?	i	-23%
CC(=O)N1CCN(C(=O)C2CCN(Cc3ccccc3-c3cccnc3)CC2)CC1	i	i	/	/
O=C(Nc1cccc(C(F)(F)F)c1)c1cnc2c(c1)N(C(=O)Cc1cccc(C(F)(F)F)c1)CCC2	25µM*	?	i	-24%
COc1ccccc1N1CCN(C(=O)C2CCCN(S(C)(=O)=O)CCC(=O)NCC2)CC1 (stereo unspecified)	2%	-6%	i	6%
